Measurements taken from PubChem BioAssay (NCI).
Values joined by “and” are separate entries in the source; they are usually repeats but may differ in a detail not shown here. Identical values can stand only once. Compounds without any hit were thinned out: in the full panel of roughly 83,000, 20% have a hit.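 Plates (96-well) were seeded with cells, treated with compound at one concentration, and incubated for 48 hours before percent growth was determined.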 Active and inactive are the calls of the source. The calls were made as follows: active = growth percent below 10; inactive = the rest.

Columns and labels:
Assay in all cases: NCI-60 one-dose screen, 48 h (100 = growth as untreated, 0 = no growth, -100 = all killed)
HCT-15 colon = tested on: HCT-15 colon
HT29 colon = tested on: HT29 colon
SNB-75 CNS = conditions: 10 µM unless noted
SNB-19 CNS = tested on: SNB-19 CNS
U251 CNS = tested on: U251 CNS
PC-3 prostate = tested on: PC-3 prostate
SK-MEL-5 melanoma = tested on: SK-MEL-5 melanoma
UACC-62 melanoma = tested on: UACC-62 melanoma
SK-MEL-28 melanoma = conditions: 10 µM unless noted
SK-MEL-2 melanoma = conditions: 10 µM unless noted
EKVX NSCLC = tested on: EKVX NSCLC
SN12C renal = tested on: SN12C renal
UO-31 renal = tested on: UO-31 renal
TK-10 renal = tested on: TK-10 renal
ACHN renal = conditions: 10 µM unless noted
CAKI-1 renal = conditions: 10 µM unless noted
A498 renal = conditions: 10 µM unless noted
CCRF-CEM leukemia = tested on: CCRF-CEM leukemia
MOLT-4 leukemia = tested on: MOLT-4 leukemia
LOX IMVI melanoma = tested on: LOX IMVI melanoma

Measured: growth

N#CC(=S)Nc1ccc(Cl)c(Cl)c1
active: SNB-75 CNS -3.27% | SNB-19 CNS; 10 µM unless noted 4.95% | U251 CNS; 10 µM unless noted 9.34% | SK-MEL-5 melanoma; 10 µM unless noted -61.7% | UACC-62 melanoma; 10 µM 5.74% | UACC-62 melanoma; 100 µM -12.1% and -100% | SK-MEL-2 melanoma -26.4% | SN12C renal; 10 µM unless noted -7.92% | UO-31 renal; 10 µM unless noted -1.39% | TK-10 renal; 100 µM 8.11% and -69.1% | ACHN renal 0.0372% | CAKI-1 renal -6.76% | A498 renal -12%
inactive: HCT-15 colon; 10 µM unless noted 13.6% | HT29 colon; 10 µM unless noted 12.5% | PC-3 prostate; 10 µM unless noted 23.1% | SK-MEL-28 melanoma 25.2% | EKVX NSCLC; 10 µM unless noted 10.9% | TK-10 renal; 10 µM 17.5% | CCRF-CEM leukemia; 10 µM unless noted 28.4% | MOLT-4 leukemia; 10 µM unless noted 15.8%

O=[N+]([O-])c1cccc2ccc(N/N=C/c3ccccc3O)nc12
3.42% (active) and 86.9% (inactive): CCRF-CEM leukemia; 10 µM unless noted
inactive: HCT-15 colon; 10 µM unless noted 93.6% and 98% | HT29 colon; 10 µM unless noted 93.3% and 106% | SNB-75 CNS 67.8% and 87.9% | SNB-19 CNS; 10 µM unless noted 99.3% and 108% | U251 CNS; 10 µM unless noted 93.7% and 98.6% | PC-3 prostate; 10 µM unless noted 76.1% and 84.4% | SK-MEL-5 melanoma; 10 µM unless noted 88% and 90.9% | UACC-62 melanoma; 10 µM unless noted 85.5% and 94.6% | LOX IMVI melanoma; 10 µM unless noted 83.6% and 91.4% | SK-MEL-28 melanoma 134% and 109% | SK-MEL-2 melanoma 149% and 75% | EKVX NSCLC; 10 µM unless noted 78.8% and 82.1% | SN12C renal; 10 µM unless noted 96.4% and 98.5% | UO-31 renal; 10 µM unless noted 26.6% and 64.3% | TK-10 renal; 10 µM unless noted 150% and 120% | ACHN renal 68.4% and 103% | CAKI-1 renal 80.3% | A498 renal 92.8% and 95% | MOLT-4 leukemia; 10 µM unless noted 16.6% and 57%

CCC(=O)Oc1ccc(OCc2ccccc2)cc1
61.2% (inactive) and 3.23% (active): CAKI-1 renal
inactive: HCT-15 colon; 10 µM unless noted 103% and 97% | HT29 colon; 10 µM unless noted 98.7% and 91.2% | SNB-75 CNS 98.2% and 105% | SNB-19 CNS; 10 µM unless noted 97.7% and 96.5% | U251 CNS; 10 µM unless noted 87.7% and 80.8% | PC-3 prostate; 10 µM unless noted 77.6% and 58.7% | SK-MEL-5 melanoma; 10 µM unless noted 84.1% and 73.6% | UACC-62 melanoma; 10 µM unless noted 81.8% and 79.9% | LOX IMVI melanoma; 10 µM unless noted 88.8% and 84.7% | SK-MEL-28 melanoma 122% and 111% | SK-MEL-2 melanoma 123% | EKVX NSCLC; 10 µM unless noted 97.2% and 105% | SN12C renal; 10 µM unless noted 110% and 81.6% | UO-31 renal; 10 µM unless noted 45.6% and 30.4% | TK-10 renal; 10 µM unless noted 92.1% | ACHN renal 18.4% and 13.3% | A498 renal 120% and 93.1% | CCRF-CEM leukemia; 10 µM unless noted 62.9% and 63.6% | MOLT-4 leukemia; 10 µM unless noted 74.4% and 75.2%

S=c1nc[nH]c2nc[nH]c12
active: LOX IMVI melanoma; 10 µM 9.56% | LOX IMVI melanoma; 50 µM 6.96%
15.9% (inactive) and -6.1% (active): TK-10 renal; 750 µM
inactive: HCT-15 colon; 10 µM 39.1% | HCT-15 colon; 50 µM 15.6% | HT29 colon; 10 µM 41.7% | HT29 colon; 50 µM 14.3% | SNB-19 CNS; 10 µM 96.3% | SNB-19 CNS; 50 µM 91.6% | U251 CNS; 10 µM 51.5% | U251 CNS; 50 µM 36.8% | PC-3 prostate; 10 µM 53.5% | PC-3 prostate; 50 µM 43.2% | SK-MEL-5 melanoma; 10 µM 61.8% | SK-MEL-5 melanoma; 50 µM 12.8% | UACC-62 melanoma; 10 µM 15.8% | UACC-62 melanoma; 50 µM 19.8% | SK-MEL-2 melanoma 54.6% [50 µM] | EKVX NSCLC; 10 µM 89.9% | EKVX NSCLC; 50 µM 73.9% | SN12C renal; 10 µM 69.5% | SN12C renal; 50 µM 31.5% | UO-31 renal; 10 µM 34% | UO-31 renal; 50 µM 36.2% | TK-10 renal; 10 µM 33.1% | CCRF-CEM leukemia; 10 µM 13% | CCRF-CEM leukemia; 50 µM 16.8% | MOLT-4 leukemia; 10 µM 10.6% | MOLT-4 leukemia; 50 µM 13.3%
15.6% (inactive) and 1.72% (active): UACC-62 melanoma; 750 µM

N=C(N=C(N)N)N1CCOCC1
inactive: HCT-15 colon; 10 µM unless noted 101% and 94.5% | HT29 colon; 10 µM unless noted 104% and 111% | SNB-75 CNS 90.5% and 89.8% | SNB-19 CNS; 10 µM unless noted 110% and 99.1% | U251 CNS; 10 µM unless noted 101% and 103% | PC-3 prostate; 10 µM unless noted 93.7% and 94.5% | SK-MEL-5 melanoma; 10 µM unless noted 96.1% and 98% | UACC-62 melanoma; 10 µM unless noted 105% and 100% | LOX IMVI melanoma; 10 µM unless noted 102% and 93.2% | SK-MEL-28 melanoma 99.5% and 103% | SK-MEL-2 melanoma 111% and 99.2% | EKVX NSCLC; 10 µM unless noted 103% and 105% | SN12C renal; 10 µM unless noted 99.4% and 96.7% | UO-31 renal; 10 µM unless noted 83.8% and 85% | TK-10 renal; 10 µM unless noted 103% and 97.9% | ACHN renal 103% | CAKI-1 renal 94.8% and 103% | A498 renal 91.7% and 102% | CCRF-CEM leukemia; 10 µM unless noted 107% and 93.8% | MOLT-4 leukemia; 10 µM unless noted 105% and 102%
